Data: PubChem BioAssay AID1814 (Broad Institute, 2009)
Hit rate of the full screen: of about 300,000 compounds, about 22,000 (7.3%) were called active. Not shown: some 2% with an inconclusive outcome. Cut-off read from the data, not from the text of the source: active = activity score below about -60%; inconclusive = mostly about -28% to -61%; inactive = positive scores. Many of the other results were omitted from the sample, so actives are more common in it than they were.

assay: Activators working through SNCA 5'UTR binding (MLPCN) (AID 1814); settings: alpha-synuclein 5'UTR reporter, activators screen; stronger effect = lower value; tested at 7.5 µM

Activity score, inactive:
CC(=O)c1ccc(S(=O)(=O)N2CCN(C(=O)/C=C/c3ccc4ccccc4n3)CC2)cc1 62.4%, Cc1oc2c(c1C(=O)N1CCOCC1)C(=O)c1ccccc1C2=O 101%, O=[N+]([O-])c1ccccc1S(=O)(=O)Nc1cccc2cccnc12 59.9%, COc1ccc(Nc2cc(C)nc(-n3nc(C)cc3C)n2)cc1 92.8%, O=C1CCCc2c1[nH]c1ccc(Br)cc21 89%, Cc1ccsc1C(=O)OCC(=O)c1cc(C)n(CC2CCCO2)c1C (configuration not stated) 79.6%, COc1cccc(/C=N/Nc2ncc(C(F)(F)F)cc2Cl)c1O 76.7%

Activity score, active:
Cc1cc(NC(=O)c2ccccc2C)no1 -104%, COc1ccc(NC(=O)c2cc(-c3ccc(C)cc3)on2)cc1 -154%, [O-][n+]1onc2c1CCc1[nH]c(-c3ccccc3)nc1-2 -130%, O=C(Nc1ccon1)c1sc2ccccc2c1Cl -179%, Cc1nn(C)c(Oc2ccccc2)c1[N+](=O)[O-] -79.9%, N#C/C=C\Oc1ccc(Cl)cc1N -166%, COc1ccc(C(=O)Nc2ccc(F)cc2F)cc1 -88.9%, COc1ccc(OC)c(Nc2nc(-c3ccc(O)c(O)c3)cs2)c1 -158%, O=C(Cc1ccccc1)NCc1ccc(F)cc1 -66.4%, CCOc1ccc(NC(=O)Nc2cc(C)on2)cc1 -128%, O=[N+]([O-])c1ccc2oc(-c3cccc(O)c3)nc2c1 -91.7%, Cc1cc2nc(SCCN3CCOCC3)[nH]c2cc1C -115%, COc1cc2ccccc2cc1C(=O)Nc1ccccc1C -118%, CN1C(=O)/C(=C/C=C2\SCCN2C)OC1=S -169%, Cn1c(=O)n(C)c2cc(C(=O)Nc3ccc4c(c3)OCO4)ccc21 -191%, CCC(C)NC(=O)CCCc1ccccc1 (configuration not stated) -63.7%, O=C(Nc1ccccc1)c1ccc2c(c1)OCO2 -148%, Cc1ccc(C2CC(c3cccc(NS(C)(=O)=O)c3)=NN2S(C)(=O)=O)cc1 (configuration not stated) -70.6%, C=CCNc1cnn(-c2ccc(C)cc2)c(=O)c1Cl -80.9%, CC1CCc2c(sc3nc4n(c(=O)c23)CCS4)C1 (configuration not stated) -71.6%, COc1ccc(-c2nc3n(c2Br)CCC3)cc1 -122%, Cc1cccc(-n2ncc(Cl)c(Cl)c2=O)c1 -220%, CCn1nccc1C(=O)Nc1ccc(Cl)c(Cl)c1 -89.2%, O=C(Nc1ncc([N+](=O)[O-])s1)C1COc2ccccc2O1 (configuration not stated) -93.3%, Cc1c(C(=O)OC(C)C)sc(NC(=O)c2cccnc2)c1C#N -80.1%, Cc1ccsc1/C=N/Nc1ccc(Cl)nn1 -101%, O=C(NCCC1=CCCCC1)c1ccc(Cl)c([N+](=O)[O-])c1 -108%, COCCNC(=O)c1ccc2nc(Cc3ccc(OC)c(OC)c3)oc2c1 -80.1%, O=C(Nc1cc(C(F)(F)F)ccc1Cl)c1cc2nc3c(c(C(F)(F)F)n2n1)CCCC3 -243%, O=C(/C(=C/c1cccc(Cl)c1)c1nc2ccccc2[nH]1)c1ccccc1 -338%, Cc1cccc(NC(=O)c2cccc(C(F)(F)F)c2)c1 -71.9%, O=C(OCC(=O)c1c[nH]c2ccccc12)c1cccc(O)c1 -220%, Cn1c(SCc2c(F)cccc2Cl)nnc1-c1cnccn1 -126%, C=CCN(CC=C)S(=O)(=O)c1ccc(C(=O)Nc2sc3c(c2C(N)=O)CCCCC3)cc1 -70.1%, Cc1ccc(-n2nc(C)c(/C=N/NC(=O)c3cccs3)c2Cl)cc1 -87.3%, CC(C)c1cc(C(N)=O)c(NC(=O)c2cccc(COc3ccc(Br)cc3)c2)s1 -194%, Cc1ccc(C(=O)Cc2nnc(C)s2)cc1 -98.4%, COc1ccc(Cn2c(-c3ccc(Cl)cc3)c[n+]3ccccc23)cc1 -155%, O=C(Nc1cc(C(F)(F)F)ccc1Cl)c1cc(C2CC2)on1 -77.3%, CCn1ccnc1CN(C)Cc1nc(-c2ccc3c(c2)OCO3)no1 -80.6%, Oc1ccc(-c2cccc(-c3ccc(O)cc3)c2)cc1 -135%, C/C(=N\NS(=O)(=O)c1ccc(Cl)cc1)c1ccc(NC(=O)c2ccco2)cc1 -87.4%, Cc1cccc(CSc2ccc(-c3cccs3)nn2)c1 -110%, COc1cccc(/C=N/Nc2ccc(Cl)nn2)c1 -168%, O=C(Nc1ccc2oc(-c3ccccc3F)nc2c1)c1ccco1 -128%, Cc1ccc(N2C(=O)S/C(=C/c3cn(C)c4ccccc34)C2=O)cc1 -177%, Nc1ccc(C(=O)Nc2ccccc2N)cc1 -714%, O=C(NC(=S)NC1CCCCC1)c1ccc(Cl)cc1 -160%, CC(C)(C)c1ccc(OC2=CS(=O)(=O)c3ccccc32)cc1 -110%, COc1ccc(/C=N/Nc2ncnc3sc4c(c23)CCCC4)cc1O -197%, Cc1cc(C(=O)NNC(=S)Nc2ccccc2C)cs1 -135%, O=C(Nc1ccc(Oc2ccccc2)cc1)c1ccco1 -119%, COc1ccc2c(c1)O/C(=C\c1ccccc1O)C2=O -94.2%, COc1ccc(OCCCn2cccc2/C=C2/C(=N)N3OC(C)=CC3=NC2=O)cc1 -95.9%, O=c1[nH]c(/C=C/c2cccc(Br)c2)nc2ccccc12 -125%, COc1ccc(C(CC(=O)c2ccccc2)S(=O)(=O)c2ccccc2)cc1 (configuration not stated) -120%, O=C(CSc1ccc(-c2ccc(-n3cccn3)cc2)nn1)Nc1ccc([N+](=O)[O-])cc1 -99.7%, O=C(CSCc1ccc(Cl)cc1)N1CCCCC1 -102%, O=C(NCCCN1CCOCC1)c1cc(-c2ccccc2F)no1 -121%, Fc1ccc(COc2ccc(-c3nnco3)cc2)cc1 -126%, CCN(CC)C(=O)CSc1ncnc2c1cnn2-c1ccccc1 -129%, Cc1cccc2nc(CNc3ccc(F)cc3)cn12 -64.9%, CC(=O)c1ccc(NC(=O)c2sc3nc4n(c(=O)c3c2C)CCCCC4)cc1 -89.5%, CC(C)CNC(=O)c1cc(-c2ccc(Br)cc2)on1 -187%, CC(C)c1ccc(NC(=O)Cn2ncc3ccccc32)cc1 -178%, O=C(Nc1ccc(Cl)cc1)c1ccsn1 -143%, CCN1CCN(c2ccc([N+](=O)[O-])cc2C(=O)c2ccc(Cl)cc2)CC1 -107%, COc1ccc(C(=O)Cc2cnn(-c3ccccc3)c2)c(O)c1 -147%, CCCc1ccc(-c2csc(NC(=O)Cc3cccs3)n2)cc1 -66.4%, COc1cc(/C=N/O)ccc1OCc1ccc([N+](=O)[O-])cc1 -86.3%, N/C(=N\OC(=O)CCC1CCCCC1)c1ccccn1 -180%, O=C(CC1CCCCC1)NCc1ccccc1 -86.3%, Cc1cccc(NC(=S)NC(=O)c2ccc(Br)o2)c1 -131%, Cc1ccc(-c2csc(-c3cc(C)on3)n2)cc1 -149%, CCCOc1cccc(C(=O)Nc2nnn(CCC)n2)c1 -87.6%, COc1ccc(-c2csc(NC3OC(=O)c4ccccc43)n2)cc1 (configuration not stated) -114%, Cc1ccc(-n2nc3ccc(NC(=O)/C=C/c4ccco4)cc3n2)cc1C -154%, O=C(CN1CCCCCC1)Nc1ccc(Br)cc1Br -101%, CCOC(=O)c1c(NC(=O)c2ccc(Br)o2)sc2c1CCCC2 -64.9%, O=C(CC1CCCCC1)NCc1ccc(F)cc1 -72.4%, O=C(CSCc1cccs1)N1CCCC1 -80.2%, O=C(CSc1nnc2ccccn12)c1ccccc1 -81.7%, COc1ccccc1-c1nnc(SCC(=O)Nc2ccccc2)o1 -187%, Cn1c(=NC(=O)c2ccco2)sc2cccc(F)c21 -151%, Cc1cnc(NC(=O)c2ccc(Cl)nc2)s1 -97.1%, Cc1cccc(NC(=S)Nc2ccc(Cl)c(Cl)c2)c1 -115%, N#Cc1nc(Cc2ccccc2)oc1NCCc1ccccc1 -147%, Cc1nc2cc(NCc3cccs3)ccc2n1C -107%, COc1ccc(C(=O)NC(=S)NC2CCCCC2)cc1 -137%, Cc1ccc(-c2nn(-c3cccc(F)c3)cc2CNCCc2ccncc2)o1 -74%, CCC(C)c1ccc(NC(=S)NCc2ccccn2)cc1 (configuration not stated) -123%, Fc1ccccc1COc1cccc2cccnc12 -134%, COc1ccc(C(=O)Nc2ccc(C3(C#N)CCCC3)cc2)cc1OC -120%, CCn1nnnc1SCC(=O)c1ccc(C)cc1C -81%, CCCCc1ccc(NC(=S)N2CCCC(CO)C2)cc1 (configuration not stated) -107%, CC(=O)Nc1ccccc1C(=O)C(=O)Nc1ccc(F)cc1 -64.9%, O=C1c2ccccc2C(=O)c2c1cccc2N1CCN(CCO)CC1 -64.5%, CCc1ccc(NC(=O)N2CCc3ccccc3C2)cc1 -68.2%, O=C(NNC(=S)Nc1ccc(Br)cc1Cl)c1ccco1 -157%, O=C(CSc1nnnn1C1CCCC1)N1CCCCC1 -88%
